In PubChem BioAssay (EPA / NIEHS):
Calls of active or inactive are those of the source. The calls were made as follows: active = hit-call score of the fitted dose curve at least 0.9, where 1 is the maximum; inactive = score below 0.9.

Assay: ATG_PXRE_CIS: Attagene CIS-FACTORIAL HepG2 Assay for human Pregnane X Receptor Element (PXRE) (AID 2282957)
Conditions: HepG2 Attagene CIS-FACTORIAL PXRE reporter, mRNA; actives raise or lower the signal
Procedure: ATG_CIS is a cell-based, multiplexed-readout assay that uses HepG2, a human liver cell line, with measurements taken at 24 hours after chemical dosing in a 24-well plate.ATG_PXRE_CIS is one of 52 assay component(s) measured or calculated from the ATG_CIS assay. It is designed to make measurements of mRNA induction, a form of inducible reporter, as detected with fluorescence intensity signals by Reverse transcription polymerase chain reaction (RT-PCR) and Capillary electrophoresis technology.Data from the assay component ATG_PXRE_CIS was analyzed into 1 assay endpoint. This assay endpoint, ATG_PXRE_CIS, was analyzed with bidirectional fitting relative to DMSO as the negative control and baseline of activity. Using a type of inducible reporter, measures of mRNA for gain or loss-of-signal activity can be used to understand the reporter gene at the transcription factor-level as they relate to the gene NR1I2. Furthermore, this assay endpoint can be referred to as a primary readout, because this assay has produced multiple assay endpoints where this one serves a reporter gene function. To generalize the intended target to other relatable targets, this assay endpoint is annotated to the nuclear receptor intended target family, where the subfamily is non-steroidal.
Human liver HepG2 cells are transiently transfected with multiple reporter transcription units (MRTUs) in 6-well plates using FuGene 6 reagent (Roche; 3 ml FuGene/1 mg DNA). The MRTU constructs are regulated by a cis-regulating element (promoter). […] A major difference between the CIS and TRANS system is that in CIS activities of endogenous TFs are measured, whereas the TRANS assay evaluates changes in activities of exogenous, chimeric NR-Gal4 proteins. […] At the end of 24 hour incubation, total RNA was isolated using TriZol reagent (Invitrogen). The isolated RNA is then reverse-transcribed using oligo(dT) primer and Mo-MLV reverse transcriptase (Invitrogen) with DNAse I (Ambion) treatment for 30 min. The one-tenth of the produced cDNA was amplified by PCR using Taq DNA polymerase (Invitrogen) and two reporter sequence-specific primers. The PCR products were fluorescently labeled by primer extension with 6-arboxyfluorescein (6-FAM) 5'-labeled reporter sequence-specific primer (2 min at 95 C, 20 s at 68 C and 10 min at 72 C) and these products were digested with 5U of HpaI (New England Biolabs) for 2h at 37 C. The fragments were purified using Qiaquick PCR columns (Qiagen), analyzed on an ABI 3130xL genetic analyzer (Applied Biosystems) with peak positions identified by using a set of X-rhodamine (ROX)-labeled MapMarker1000 molecular weight standards (BioVentures). The raw capillary electrophoresis data was processed using Attagraph software (Attagene).

Row | Structure (SMILES) | AC50 | outcome
1 | Cc1cccc(N(C)C(=S)Oc2ccc3ccccc3c2)c1 | 0.61 µM (active) | –
2 | Cc1ccccc1C | 36.5 µM (active) | –
3 | O=C(O)CCCCCCCCCC(=O)O | – | inactive
4 | Cc1oncc1C(=O)Nc1ccc(C(F)(F)F)cc1 | – | inactive
5 | N=c1ccn2c(n1)O[C@H]1[C@H](O)[C@@H](CO)O[C@H]12 | – | inactive
6 | O=C1C=CC(=O)O1 | – | inactive
7 | C1=CCCC1 | – | inactive
8 | N#CCc1ccc(Cl)cc1Cl | 61.8 µM (active) | –
9 | CC(C)(C)c1ccc(N)cc1 | 24.2 µM (active) | –
10 | COC(=O)c1sccc1S(N)(=O)=O | 79.3 µM (active) | –
11 | O=C(O)c1cc2ccccc2nc1C(=O)O | – | inactive
12 | Nc1ccc(N=Nc2ccccc2)c(N)n1 | – | inactive
13 | CC(C)=CC1CC(C)CCO1 (stereo not given) | – | inactive
14 | CCCCCCCOC(=O)CCC | 48 µM (active) | –
15 | Oc1ccc(Cl)cc1Cc1cc(Cl)ccc1O | – | inactive
16 | C=CC(=O)NC(C)(C)CS(=O)(=O)O | – | inactive
17 | CCN(CC#N)c1cccc(C)c1 | 45.3 µM (active) | –
18 | O=CN1CCCCC1 | – | inactive
19 | CCN(Cc1cccc(S(=O)(=O)O)c1)c1ccc(C(=C2C=CC(=[N+](CC)Cc3cccc(S(=O)(=O)[O-])c3)C=C2)c2ccccc2)cc1 | 20.6 µM (active) | –
20 | S=C(NC1CCCCC1)NC1CCCCC1 | 4.14 µM (active) | –

Row | Structure (SMILES) | AC50 | outcome
21 | CC(=O)C=CC1C(C)=CCC(C)C1(C)C (stereo not given) | 0.972 µM (active) | –
22 | O=Cc1ccc(CO)o1 | – | inactive
23 | C=CC(=O)OCCC(=O)O | – | inactive
24 | C=CCOCC(O)CCl (stereo not given) | 35.5 µM (active) | –
25 | CCOCC(=O)O | 72 µM (active) | –
26 | C[Si](C)(CCCN)O[Si](C)(C)CCCN | – | inactive
27 | CCCOCCOCCOCCO | – | inactive
28 | CCOC(=O)c1ccccc1C(=C1C=C(Br)C(=O)C(Br)=C1)c1cc(Br)c(O)c(Br)c1 | – | inactive
29 | O=C(Oc1ccccc1)c1ccc2ccccc2c1O | 21.5 µM (active) | –
30 | c1cc(C(c2ccc(OCC3CO3)cc2)C(c2ccc(OCC3CO3)cc2)c2ccc(OCC3CO3)cc2)ccc1OCC1CO1 (stereo not given) | 7.01 µM (active) | –
31 | CCc1c(C(=O)O)c(=O)cnn1-c1ccc(Cl)cc1 | 52.3 µM (active) | –
32 | NC(=O)N=NC(N)=O | – | inactive
33 | CC1(C)O[C@@H]2C[C@H]3[C@@H]4C[C@H](F)C5=CC(=O)CC[C@]5(C)[C@H]4[C@@H](O)C[C@]3(C)[C@]2(C(=O)CO)O1 | 22.8 µM (active) | –
34 | CN1C(=O)N(C)C(O)C1O (stereo not given) | – | inactive
35 | C[C@]12CCC(=O)C=C1CC[C@@H]1[C@@H]2C(=O)C[C@@]2(C)[C@H]1CC[C@]2(O)C(=O)CO | 39.5 µM (active) | –
36 | O=c1n(CCO)c(=O)n(CCO)c(=O)n1CCO | – | inactive
37 | C=CC(=O)OCC(Br)CBr (stereo not given) | – | inactive
38 | CCCCCCCCCCOS(=O)(=O)O | – | inactive
39 | C=CC(C)(C)C | – | inactive
40 | CC1=CC[C@H]2C[C@@H]1C2(C)C | – | inactive
